Source: PubChem BioAssay
HCMV inh – inhibitors of human cytomegalovirus | activity change, negative = inhibition, % at 57.5 µM | AID 1259415 | HFF cells, HCMV-luciferase reporter, 72 h; stronger effect = lower value | hit rate 4.5% among 410,000; in the data active = activity change below about -60%; inconclusive = no clear call, values can overlap the other calls; inactive = above about -39%
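Cell-based, HFFs, 1000 cells/well, 16 h 37C; cpds in DMSO + HCMV-luc, MOI 1 PFU/cell; 72 h 37C; OneGlo luminescence after 5 min RT; norm. to buffer vs Salinomycin 10uM.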
Marburg entry inh – blocks Marburg virus binding to or entry into cells. Potency, µM (titrated, usually from 37.8 µM), for inactives: at the highest dose activity change, negative = inhibition, most hits filed as inhibitors. hit rate 1.8% among 300,000. Marburg virus pseudotyped entry inhibition, cell reporter; calls by dose curve; tested in HEK293 cells; also: potency is read from the fitted curve at half-maximal effect
LASV entry inh – inhibitors of Lassa virus binding or cell entry; hit rate 1.2% among 300,000; Lassa virus pseudotype entry inhibition, cell reporter; Potency, µM (titrated, usually from 37.9 µM), for inactives: top-dose activity change, negative = inhibition, usual class: inhibitors; AID 540256; calls by dose curve; tested in HEK293 cells; also: potency is read from the fitted curve at half-maximal effect; nearly all actives have a fitted effect of over 50% in size
Vaccinia Venus – inhibitors of vaccinia virus (Venus reporter). Vaccinia virus Venus reporter expression, fluorescence. Potency, µM (top dose mostly 36.5 µM), without a hit: at the top dose activity change, negative = inhibition, actives largely listed as inhibitors. hit rate 0.46% among 330,000. AID 720580; calls by dose curve; tested in A549 cells; also: potency is read from the fitted curve at half-maximal effect; nearly all actives have a fitted effect of over 30% in size
Vaccinia mCherry – inhibitors of vaccinia virus infection (mCherry reporter signal); Vaccinia virus mCherry reporter infection, fluorescence; hit rate 0.63% among 310,000; AID 720579; Potency, µM (top dose mostly 36.5 µM), for the others: top-dose activity change, negative = inhibition, hits mostly inhibitors; calls by dose curve; tested in A549 cells; also: potency is read from the fitted curve at half-maximal effect; nearly all actives have a fitted effect of over 35% in size
HCV inhibitor – HCV inhibition; Huh7.5.1 HCVcc-Cre infection, luciferase reporter, 44 h; Potency, µM (highest dose often 41.8 µM), inactives show at the highest dose activity change, negative = inhibition, usual class: inhibitors; hit rate 3.4% among 340,000; active = well fitted inhibition curve with a large enough effect; inconclusive = small, poorly fitted or top-dose-only effect, or another doubt; inactive = no such curve, though single readings can be large or run the other way; also: potency is read from the fitted curve at half-maximal effect
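Antiviral activity was scored by luciferase reporter output from cells infected with HCVcc-Cre (~0.5 moi) in presence of compound, 44 h infection period, cells seeded 1,000/well 4 h prior.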
Numbers without * were called inactive; i = inactive; ? = inconclusive; . = not tested or not shown; [ ] = remark or other dose. Compounds with a hit are over-represented: about 7.8% of the library has one in this group of screens. % is scaled to controls: 0 for no effect and ±100 for the full control effect.

SMILES	HCMV inh	Marburg entry inh	LASV entry inh	Vaccinia Venus	Vaccinia mCherry	HCV inhibitor
COc1ccc(C2CC2/C(=N/O)c2ccccn2)cc1 (stereo not given)	-2.7	6.6%[46.1 µM]	4.5%	1.1%	?	-6.2%
CC1CCN(C(=O)CSc2nc3c([nH]c4ccccc43)c(=O)n2-c2ccccc2)CC1	16.2	.	-8.7%[46.1 µM]	-2.9%	-10.7%	.
COc1ccc2sc(N(CCN(C)C)C(=O)/C=C/c3cccs3)nc2c1	-75.8*	.	.	.	.	15.8µM*
Cc1ccc2nc(N(CCCN(C)C)C(=O)c3ccc4c(c3)CCCC4)sc2c1	-77.2*	?	?	?	?	11.2µM*
COc1ccc(-c2csc3ncnc(NCCN4CCOCC4)c23)cc1	-66.3*	?	?	?	.	?
CCN(C(=O)CCc1nc(-c2ccc(C)cc2)no1)c1cc(C)ccc1C	-10.5	-13.7%[46.1 µM]	1.4%[46.1 µM]	-9.6%	-14.4%	.
Fc1cccc(-c2cc3cnc(Nc4ccc(C(F)(F)F)cc4)cc3[nH]2)c1	-7.4	.	.	.	.	.
Cc1cc([N+](=O)[O-])c2[nH]c(C(=O)N/N=C/c3ccccc3C(=O)O)c(-c3ccccc3)c2c1	-80.2*	-13.6%	-7.1%	.	.	?
O=c1nc(-c2ccccc2)c2ccccc2[nH]1	18.0	-5.4%	1.1%	-9.7%	.	-7.4%
CCCCNC(=S)N1CCn2cccc2C1c1ccccc1 (stereo not given)	2.9	?	-18.2%[46.1 µM]	0.9%	-21.6%	-4.1%
Cc1cc(N[C@@H](CC(C)C)C(=O)O)nc(Cc2ccccc2)n1	.	22.2%	.	.	.	.
CCN(CCCNC(=O)CN1N=C(c2ccccc2)CCC1=O)c1ccccc1	-24.1	.	-4.3%[46.1 µM]	-17.0%	-3.5%	.
O=c1[nH]cnc2c1cnn2Cc1ccccc1Cl	-28.8	.	.	.	.	7.7%
CC1CCCCN1C(=O)CSc1nc2ccccc2nc1Cc1ccccc1 (stereo not given)	-71.8*	.	?	-19.2%	-3.9%	.
CC1CC(C)CN(S(=O)(=O)c2ccccc2[N+](=O)[O-])C1 (stereo not given)	-72.2*	-13.3%	1.6%	-14.5%	i	5.4%
COc1ccc(C(C(=O)NC(C)(C)C)n2c(COc3ccc(C)cc3)nc3ccccc32)cc1 (stereo not given)	-19.1	.	.	-22.9%	-19.5%	.
CC(C)CSc1nnc(-c2ccccc2)c(-c2ccccc2)n1	-17.0	6.8%[46.1 µM]	-14.2%[46.1 µM]	2.7%	-7.5%	.
Cc1ccc(S(=O)(=O)N2CCN(C(=O)N(c3ccccc3)c3ccccc3)CC2)cc1	?	18.3µM*	?	.	.	?
Cc1ccc(S(=O)(=O)N(Cc2ccccc2)c2ccccc2C(=O)Nc2ccccc2C(=O)NCc2ccco2)cc1	?	16.4µM*	-2.7%	.	.	7.7%
Cc1ccc2nsnc2c1S(=O)(=O)N(Cc1ccco1)Cc1cc2ccc(C)c(C)c2[nH]c1=O	-85.3*	1.58µM*	?	-5.9%	-12.3%	2.2%
CCC(C)NC(=O)c1nc2c(nnn2Cc2ccccc2Cl)c(=O)[nH]1 (stereo not given)	?	-0.1%[46.1 µM]	1.9%	-1.4%	-14.4%	-16.3%
COc1ccc(/C=C/C(=O)C2CC2)cc1COc1cccc(C)c1C	25.3	?	7.08µM*	-18.0%	-14.9%	?
CCOc1ccc(C(=O)Nc2cc(-c3nc4ccccc4[nH]3)ccc2C)cc1[N+](=O)[O-]	53.6	?	?	?	.	?
COc1cccc(CN2C(=O)NC(C)(C3CCN(Cc4cc(Cl)ccc4O)CC3)C2=O)c1OC (stereo not given)	.	.	.	-23.8%	-10.3%	.
CC(=O)c1ccc(NC(=O)Cn2cnc3nc4c(cc3c2=O)CC(C)CC4)cc1 (stereo not given)	25.9	.	13.6%[46.1 µM]	-11.8%	-12.4%	.
SMILES	HCMV inh	Marburg entry inh	LASV entry inh	Vaccinia Venus	Vaccinia mCherry	HCV inhibitor
CC(C)(C)c1ccc(/C=C2\Oc3cc(O)ccc3C2=O)cc1	-91.5*	?	?	?	-29.5%	?
O=[N+]([O-])c1ccc(N/N=C/c2cccnc2)cc1	32.2	-1.1%	-4.7%	-8.6%	i	11.2µM*
Cc1ccc(Cl)cc1N1CCN(C2CCCCC2NS(=O)(=O)c2ccccc2)CC1 (stereo not given)	.	.	.	.	.	17.9%
Oc1ccccc1CNc1ccc(Br)cn1	-105.3*	?	?	14.1µM*	.	?
CC1CCN(CCCNC(=O)c2cc3c(s2)-c2ccccc2OC3)CC1	-18.3	.	.	.	.	?
COC(=O)c1cc(CNC(=O)c2cccc(N(C)C)c2)cc(NC(=O)c2ccccc2Cl)c1	.	.	.	-19.0%	-12.4%	.
COc1ccc(S(=O)(=O)N2CCCCCC2)cc1NC(=O)CCCOc1ccccc1	-30.9	.	.	.	.	12.6µM*
Cc1cc(Nc2ccc(Br)cc2)nc(-c2ccccc2O)n1	5.6	.	.	.	.	12.6µM*
COc1ccc(NC(=O)NCc2c(-n3cccc3)sc3c2CCCC3)c(OC)c1	-3.8	-5.9%[46.1 µM]	-4.3%[46.1 µM]	-18.0%	-18.6%	.
CCOC(=O)C1=C(COC(=O)/C=C/c2cccc(OC)c2)NC(=O)NC1C (stereo not given)	33.0	-11.2%	-21.3%	-11.4%	-1.5%	.
Cc1ccc(NC(=O)CSc2ccc3c(c2)OCCO3)c(O)c1	?	.	.	.	.	10µM*
CCN(CC)S(=O)(=O)c1cc(NC(=O)Cn2cnc3ccccc3c2=O)ccc1C	-37.6	-29.5%	3.9%	.	.	11.2µM*
CN(C)C(CNC(=O)c1ccc(-c2ccccc2)cc1)c1ccccc1 (stereo not given)	-1.7	11.2µM*	-21.8%	-12.8%	-22.3%	?
CCOc1ccc(-c2cc3c(=O)n(Cc4nc(-c5ccc(OC(C)C)cc5)oc4C)ccn3n2)cc1Cl	12.5	23.6%[46.1 µM]	14.5%[46.1 µM]	-15.4%	-13.3%	.
Cc1ccc(-n2ncc3c(N4CCN(C)CC4)ncnc32)cc1Cl	-38.3	.	?	-7.9%	-7.3%	.
O=C(NCc1ccccc1)c1c2c(nc3ccccc13)C(=O)N(C1CCCCC1)C2	19.2	.	?	-16.0%	-1.6%	.
CC(C)c1cc(C(=O)N2CCCC(CCC(=O)N3CCN(c4ccccn4)CC3)C2)no1 (stereo not given)	-61.7*	-20.4%[46.1 µM]	6.0%	-8.3%	14.5%	?
Cc1nc(Cl)sc1C(=O)Nc1ccc(F)cc1	60.7	11.6%[46.1 µM]	-3.7%[46.1 µM]	-16.7%	i	22.7%
O=C(CSC1=NCCS1)N1CCN(c2ccc(Cl)cc2)CC1	-81.9*	-23.7%[46.1 µM]	-12.3%	-29.1%	?	?
COc1ccc(NC(=O)c2ccco2)cc1NC(=O)COc1ccc(C)cc1C	-66.0*	-1.3%[46.1 µM]	-0.1%[46.1 µM]	?	-7.1%	.
COC(=O)c1ccc(Oc2nc(Nc3ccccc3)nc(N(C)C)n2)cc1	-15.3	-18.5%	-2.9%	.	.	11.2µM*
COc1ccc(C(CC(=O)c2ccccc2)CC(=O)c2ccccc2)cc1	3.0	?	-29.2%[46.1 µM]	9.5%	-4.7%	-23.8%
CC(C)(C)c1ccc(Cn2nnc3c(=O)[nH]c(C4CCN(C(=O)Cc5cccs5)CC4)nc32)cc1	?	8.2µM*	?	.	.	-21.2%
Brc1ccc(NCc2cccc3ccccc23)nc1	-21.5	?	-7.3%	.	.	-27.6%
COc1ccc(-c2noc(C3CCCN(C(=O)Nc4ccccc4F)C3)n2)cc1 (stereo not given)	-13.0	?	?	-18.2%	-25.8%	?
CN(CC(=O)Nc1ccc(Cl)c(C(F)(F)F)c1)C(=O)c1ccc(OCC2CCCO2)cc1 (stereo not given)	-72.6*	?	?	?	?	10µM*
